# Assay results reported in PubChem BioAssay (NCI).
# This is part of a sample that, as a whole, favours compounds with a hit. Of some 79,000 tested, about 15% had one in any assay. Values without a mark were called inactive. Active and inactive are the calls of the source. No stated cut-off is given here; in the data, active means growth inhibition above about 70%; inactive means the rest.
# Assays:
# [1] = NCI Yeast Anticancer Drug Screen. Data for the rad52 strain (AID 147);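 further: 0% = growth of vehicle-treated control cultures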; conditions: S. cerevisiae rad52 mutant growth inhibition, stronger effect = higher value
# Summary of the method: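 Genetically altered yeast (DNA damage repair defect) treated with compound; inhibition calculated relative to vehicle.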
# [2] = NCI Yeast Anticancer Drug Screen. Data for the wt1 strain (AID 149);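 further: 0% = growth of vehicle-treated wt1 cultures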; conditions: S. cerevisiae wt1 strain (SPY 50644) growth inhibition, stronger effect = higher value
# Summary of the method: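 Readout: yeast growth inhibition, normalised to vehicle controls, in the wt1 strain exposed to test compounds.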
# [3] = NCI Yeast Anticancer Drug Screen. Data for the rad50EPP+ strain (AID 151);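 further: 0% = growth of vehicle-treated control cultures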; conditions: S. cerevisiae rad50 mutant strain, stronger effect = higher value
# Summary of the method: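 Strain rad50EPP+; compound exposure; % growth inhibition vs vehicle.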
# [4] = NCI Yeast Anticancer Drug Screen. Data for the mgt1 strain (AID 153); conditions: S. cerevisiae mgt1 mutant growth inhibition, stronger effect = higher value
# Summary of the method: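 Read-out: yeast growth inhibition vs vehicle control. Strain mgt1, drawn from a panel altered in DNA damage repair or cell cycle control.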
# [5] = NCI Yeast Anticancer Drug Screen. Data for the rad50 strain (AID 155);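 further: 0% = growth of vehicle-only cultures of the same strain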; conditions: S. cerevisiae rad50 strain growth inhibition, stronger effect = higher value
# Summary of the method: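 Compounds were tested on a yeast strain with an engineered DNA damage repair alteration; the reported value is growth inhibition normalised to vehicle treatment.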
# [6] = NCI Yeast Anticancer Drug Screen. Data for the mec2-1 strain (AID 157); conditions: S. cerevisiae mec2-1 strain, stronger effect = higher value
# Summary of the method: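 Cells of the genetically defined mec2-1 yeast strain are incubated with test compound. Inhibition of growth is calculated against vehicle-treated controls.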
# [7] = NCI Yeast Anticancer Drug Screen. Data for the rad14 strain (AID 159);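 further: 0% = growth of vehicle-treated control cultures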; conditions: S. cerevisiae rad14 strain growth inhibition, stronger effect = higher value
# Summary of the method: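 Compound-treated yeast with a defined DNA-repair lesion; growth inhibition normalised to vehicle-treated cultures.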
# [8] = NCI Yeast Anticancer Drug Screen. Data for the sgs1 mgt1 strain (AID 161);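 further: 0% = growth of cultures given vehicle only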; conditions: S. cerevisiae sgs1 mgt1 strain, stronger effect = higher value
# Summary of the method: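 Inhibition of yeast growth, normalised to vehicle-treated controls, is reported for a strain bearing genetic alterations in DNA damage repair.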
# [9] = NCI Yeast Anticancer Drug Screen. Data for the CLN2oe strain (AID 163);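 further: 0% = growth of vehicle-only control cultures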; conditions: S. cerevisiae CLN2oe strain, stronger effect = higher value
# Summary of the method: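 Strain altered in cell-cycle control, incubated with compound; growth compared to solvent-treated controls.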
# [10] = NCI Yeast Anticancer Drug Screen. Data for the cln2 rad14 strain (AID 165);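 further: 0% = growth equal to vehicle treated cultures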; conditions: S. cerevisiae cln2 rad14 strain, stronger effect = higher value
# Summary of the method: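 The screen exposed genetically defined yeast (cln2 rad14) to test compounds and scored growth inhibition relative to vehicle-treated controls.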
# [11] = NCI Yeast Anticancer Drug Screen. Data for the bub3 strain (AID 167); conditions: S. cerevisiae bub3 mutant strain, stronger effect = higher value
# Summary of the method: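 Growth of a checkpoint-deficient yeast mutant is measured after compound exposure. Values represent inhibition relative to vehicle.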
# [12] = NCI Yeast Anticancer Drug Screen. Data for the wt2 strain (AID 169);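 further: 0% = growth of vehicle-treated yeast cultures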; conditions: S. cerevisiae wt2 strain growth inhibition, stronger effect = higher value
# Summary of the method: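 Steps: yeast strain treated with compound; growth recorded; inhibition calculated relative to cultures given vehicle alone.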
# [13] = NCI Yeast Anticancer Drug Screen. Data for the mlh1 strain (AID 171);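 further: 0% = growth of vehicle-treated control cultures of the same strain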; conditions: S. cerevisiae mlh1 strain growth inhibition, stronger effect = higher value
# Summary of the method: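 Yeast screen: mutant strain plus compound, growth scored against vehicle control wells.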
# [14] = NCI Yeast Anticancer Drug Screen. Data for the sgs1 strain (AID 173);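 further: 0% = growth of vehicle-only control cultures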; conditions: S. cerevisiae sgs1 mutant, stronger effect = higher value
# Summary of the method: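 Inhibition of yeast growth served as the measure. The mutant strain was treated with each compound, and growth was normalised to cultures receiving vehicle alone.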
# [15] = NCI Yeast Anticancer Drug Screen. Data for the mlh1 rad18 strain (AID 175); conditions: S. cerevisiae mlh1 rad18 strain growth inhibition, stronger effect = higher value
# Summary of the method: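 Compound-treated yeast growth, normalised to vehicle controls. Strain bears defined DNA repair mutations.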
# [16] = NCI Yeast Anticancer Drug Screen. Data for the rad18 strain (AID 177); conditions: S. cerevisiae rad18 mutant growth inhibition, stronger effect = higher value
# Summary of the method: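 Inhibition values reflect reduced yeast growth compared with vehicle-treated controls, using a strain engineered with a DNA damage repair defect.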
# [17] = at 5.0 µM (retest, dose inferred, filed as 0.5)
# [18] = at 50.0 µM (retest, dose inferred, filed as 5.0)
smiles,measurement,setting,value
CCC/C(Cl)=N\OC(=O)Nc1cccc(C(F)(F)F)c1,growth inhibition,[1]; at 1.2 µM,9%
same,growth inhibition,[1]; at 3.7 µM,10%
same,growth inhibition,[1]; at 11.0 µM,10%
same,growth inhibition,[1]; at 33.0 µM,19%
same,growth inhibition,[1]; at 100.0 µM,21%
same,growth inhibition,[2]; at 1.2 µM,1%
same,growth inhibition,[2]; at 3.7 µM,2%
same,growth inhibition,[2]; at 11.0 µM,0%
same,growth inhibition,[2]; at 33.0 µM,2%
same,growth inhibition,[2]; at 100.0 µM,5%
same,growth inhibition,[3]; at 1.2 µM,27%
same,growth inhibition,[3]; at 3.7 µM,32%
same,growth inhibition,[3]; at 11.0 µM,36%
same,growth inhibition,[3]; at 33.0 µM,35%
same,growth inhibition,[3]; at 100.0 µM,25%
same,growth inhibition,[4]; at 1.2 µM,7%
same,growth inhibition,[4]; at 3.7 µM,37%
same,growth inhibition,[4]; at 11.0 µM,68%
same,growth inhibition,[4]; at 33.0 µM,78% (active)
same,growth inhibition,[4]; at 100.0 µM,66%
same,growth inhibition,[5]; at 1.2 µM,12%
same,growth inhibition,[5]; at 3.7 µM,14%
same,growth inhibition,[5]; [17],-15%
same,growth inhibition,[5]; at 11.0 µM,13%
same,growth inhibition,[5]; at 33.0 µM,25%
same,growth inhibition,[5]; [18],99% (active)
same,growth inhibition,[5]; at 50.0 µM,87.1% (active)
same,growth inhibition,[5]; at 100.0 µM,26%
same,growth inhibition,[6]; at 1.2 µM,15%
same,growth inhibition,[6]; at 3.7 µM,18%
same,growth inhibition,[6]; [17],16%
same,growth inhibition,[6]; at 11.0 µM,19%
same,growth inhibition,[6]; at 33.0 µM,20%
same,growth inhibition,[6]; [18],98% (active)
same,growth inhibition,[6]; at 50.0 µM,91.8% (active)
same,growth inhibition,[6]; at 100.0 µM,23%
same,growth inhibition,[7]; at 1.2 µM,12%
same,growth inhibition,[7]; at 3.7 µM,14%
same,growth inhibition,[7]; at 11.0 µM,16%
same,growth inhibition,[7]; at 33.0 µM,23%
same,growth inhibition,[7]; at 100.0 µM,20%
same,growth inhibition,[8]; [17],6%
same,growth inhibition,[8]; [18],99% (active)
same,growth inhibition,[8]; at 50.0 µM,85.8% (active)
same,growth inhibition,[9]; at 1.2 µM,15%
same,growth inhibition,[9]; at 3.7 µM,5%
same,growth inhibition,[9]; at 11.0 µM,4%
same,growth inhibition,[9]; at 33.0 µM,6%
same,growth inhibition,[9]; at 100.0 µM,18%
same,growth inhibition,[10]; [17],56%
same,growth inhibition,[10]; [18],98% (active)
same,growth inhibition,[10]; at 50.0 µM,89.7% (active)
same,growth inhibition,[11]; at 1.2 µM,34%
same,growth inhibition,[11]; at 3.7 µM,44%
same,growth inhibition,[11]; [17],9%
same,growth inhibition,[11]; at 11.0 µM,51%
same,growth inhibition,[11]; at 33.0 µM,47%
same,growth inhibition,[11]; [18],98% (active)
same,growth inhibition,[11]; at 50.0 µM,87.7% (active)
same,growth inhibition,[11]; at 100.0 µM,46%
same,growth inhibition,[12]; at 1.2 µM,21%
same,growth inhibition,[12]; at 3.7 µM,38%
same,growth inhibition,[12]; at 11.0 µM,61%
same,growth inhibition,[12]; at 33.0 µM,83% (active)
same,growth inhibition,[12]; at 100.0 µM,77% (active)
same,growth inhibition,[13]; at 1.2 µM,3%
same,growth inhibition,[13]; at 3.7 µM,7%
same,growth inhibition,[13]; at 11.0 µM,16%
same,growth inhibition,[13]; at 33.0 µM,18%
same,growth inhibition,[13]; at 100.0 µM,17%
same,growth inhibition,[14]; at 1.2 µM,50%
same,growth inhibition,[14]; at 3.7 µM,62%
same,growth inhibition,[14]; at 11.0 µM,81% (active)
same,growth inhibition,[14]; at 33.0 µM,90% (active)
same,growth inhibition,[14]; at 100.0 µM,88% (active)
same,growth inhibition,[15]; [17],-10%
same,growth inhibition,[15]; [18],99% (active)
same,growth inhibition,[15]; at 50.0 µM,83.7% (active)
same,growth inhibition,[16]; at 1.2 µM,-7%
same,growth inhibition,[16]; at 3.7 µM,-8%
same,growth inhibition,[16]; at 11.0 µM,-7%
same,growth inhibition,[16]; at 33.0 µM,-16%
same,growth inhibition,[16]; at 100.0 µM,2%
c1ccc(-c2nc3cccnc3s2)cc1,growth inhibition,[1]; at 1.2 µM,1%
same,growth inhibition,[1]; at 3.7 µM,1%
same,growth inhibition,[1]; at 11.0 µM,6%
same,growth inhibition,[1]; at 33.0 µM,14%
same,growth inhibition,[1]; at 100.0 µM,16%
same,growth inhibition,[2]; at 1.2 µM,-2%
same,growth inhibition,[2]; at 3.7 µM,-4%
same,growth inhibition,[2]; at 11.0 µM,-2%
same,growth inhibition,[2]; at 33.0 µM,-2%
same,growth inhibition,[2]; at 100.0 µM,0%
same,growth inhibition,[3]; at 1.2 µM,3%
same,growth inhibition,[3]; at 3.7 µM,7%
same,growth inhibition,[3]; at 11.0 µM,8%
same,growth inhibition,[3]; at 33.0 µM,19%
same,growth inhibition,[3]; at 100.0 µM,24%
same,growth inhibition,[4]; at 1.2 µM,1%
same,growth inhibition,[4]; at 3.7 µM,-2%
same,growth inhibition,[4]; at 11.0 µM,-1%
same,growth inhibition,[4]; at 33.0 µM,-10%
same,growth inhibition,[4]; at 100.0 µM,-11%
same,growth inhibition,[5]; at 1.2 µM,2%
same,growth inhibition,[5]; at 3.7 µM,9%
same,growth inhibition,[5]; [17],5%
same,growth inhibition,[5]; at 11.0 µM,5%
same,growth inhibition,[5]; at 33.0 µM,9%
same,growth inhibition,[5]; [18],56%
same,growth inhibition,[5]; at 50.0 µM,73.5% (active)
same,growth inhibition,[5]; at 100.0 µM,33%
same,growth inhibition,[6]; at 1.2 µM,-2%
same,growth inhibition,[6]; at 3.7 µM,-1%
same,growth inhibition,[6]; [17],5%
same,growth inhibition,[6]; at 11.0 µM,-3%
same,growth inhibition,[6]; at 33.0 µM,-12%
same,growth inhibition,[6]; [18],20%
same,growth inhibition,[6]; at 50.0 µM,9.5%
same,growth inhibition,[6]; at 100.0 µM,20%
same,growth inhibition,[7]; at 1.2 µM,-3%
same,growth inhibition,[7]; at 3.7 µM,0%
same,growth inhibition,[7]; at 11.0 µM,-2%
same,growth inhibition,[7]; at 33.0 µM,1%
same,growth inhibition,[7]; at 100.0 µM,5%
same,growth inhibition,[8]; [17],-5%
same,growth inhibition,[8]; [18],18%
same,growth inhibition,[8]; at 50.0 µM,13.6%
same,growth inhibition,[9]; at 1.2 µM,0%
same,growth inhibition,[9]; at 3.7 µM,-1%
same,growth inhibition,[9]; at 11.0 µM,0%
same,growth inhibition,[9]; at 33.0 µM,-5%
same,growth inhibition,[9]; at 100.0 µM,3%
same,growth inhibition,[10]; [17],-25%
same,growth inhibition,[10]; [18],-19%
same,growth inhibition,[10]; at 50.0 µM,5.55%
same,growth inhibition,[11]; at 1.2 µM,-4%
same,growth inhibition,[11]; at 3.7 µM,0%
same,growth inhibition,[11]; [17],25%
same,growth inhibition,[11]; at 11.0 µM,10%
same,growth inhibition,[11]; at 33.0 µM,10%
same,growth inhibition,[11]; [18],43%
same,growth inhibition,[11]; at 50.0 µM,-2.7%
same,growth inhibition,[11]; at 100.0 µM,14%
same,growth inhibition,[12]; at 1.2 µM,-2%
same,growth inhibition,[12]; at 3.7 µM,-3%
same,growth inhibition,[12]; at 11.0 µM,-3%
same,growth inhibition,[12]; at 33.0 µM,-5%
same,growth inhibition,[12]; at 100.0 µM,0%
same,growth inhibition,[13]; at 1.2 µM,2%
same,growth inhibition,[13]; at 3.7 µM,13%
same,growth inhibition,[13]; at 11.0 µM,2%
same,growth inhibition,[13]; at 33.0 µM,-2%
same,growth inhibition,[13]; at 100.0 µM,15%
same,growth inhibition,[15]; [17],-8%
same,growth inhibition,[15]; [18],1%
same,growth inhibition,[15]; at 50.0 µM,-4.1%
same,growth inhibition,[16]; at 1.2 µM,3%
same,growth inhibition,[16]; at 3.7 µM,2%
same,growth inhibition,[16]; at 11.0 µM,-1%
same,growth inhibition,[16]; at 33.0 µM,-6%
same,growth inhibition,[16]; at 100.0 µM,-15%
